Drawing on PubChem BioAssay (EPA / NIEHS), this text covers outcome and AC50 for seven compounds.

A short description of test [1]: ATG_NFI_CIS: Attagene CIS-FACTORIAL HepG2 Assay for human Nuclear Factor I (NFI) (AID 2282989). The following applies: HepG2 cis-regulatory reporter, NFI response element transcription; actives raise or lower the signal. An outline of the steps:
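Reporter transcripts were measured by RT-PCR with fluorescent primer extension and capillary electrophoresis 24 h post-treatment. HepG2 cells carried transiently transfected cis-regulated reporter constructs reporting endogenous factor activity; gain or loss fitted against DMSO baseline.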

Test [2] concerns the target Myc proto-oncogene protein (Homo sapiens) (UniProt P01106). The test is described as follows: ATG_Myc_CIS: Attagene CIS-FACTORIAL HepG2 Assay for human Myelocytomatosis (Myc) Proto-Oncogene Transcription Factor (AID 2282990). To be noted: HepG2, Attagene cis-reporter transcription factor activity; actives raise or lower the signal. The method in brief:
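HepG2 cells transiently transfected with multiple cis-promoter-driven reporter transcription units, so endogenous TF activity is read. After 24 h compound exposure, reporter mRNA was quantified by RT-PCR, 6-FAM labelling, HpaI digestion and capillary electrophoresis; bidirectional fit versus DMSO.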

Test [3] can be described thus: ATG_NRF2_ARE_CIS: Attagene CIS-FACTORIAL HepG2 Assay for human Nuclear Factor Erythroid 2 Related Factor 2 (NFR2) response to Antioxidant Response Elements (ARE) (AID 2282992).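 For AC50: reporter mRNA level measured by RT-PCR and capillary electrophoresis fluorescence.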 To be noted: HepG2 Attagene ARE/NRF2 reporter, transcription factor activity; actives raise or lower the signal. An outline of the steps:
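HepG2 cells transiently transfected with multiplexed cis-element reporter constructs, 24 h after chemical dosing; reporter mRNA quantified by RT-PCR, fluorescent primer extension, HpaI digestion and capillary electrophoresis. Bidirectional fit relative to DMSO.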

The nature of test [4]: ATG_Oct_MLP_CIS: Attagene CIS-FACTORIAL HepG2 Assay for human Octamer-Binding Transcription Factor (Oct) (AID 2282993). The following applies: HepG2 Attagene cis-factorial Oct reporter, mRNA; actives raise or lower the signal. The method in brief:
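Readout is reporter transcript level from RT-PCR with fluorescent primer extension and capillary electrophoresis, fitted in both directions against DMSO. Transfected HepG2 reporter units report endogenous factor activity after 24 h dosing.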

Test [5] in a line: BSK_3C_TissueFactor: BioMAP Diversity Plus: 3C Assay for Tissue Factor Biomarker Activity (AID 2282997). The following applies: BioMAP 3C HUVEC, tissue factor biomarker readout; actives raise or lower the signal. An outline of the steps:
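Primary human umbilical vein endothelial cells in the 3C system were exposed to test chemical for 24 h, then Tissue Factor measured by ELISA. Activity was fitted bidirectionally against DMSO as negative control and baseline.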

A short description of test [6]: BSK_3C_uPAR: BioMAP Diversity Plus: 3C Assay for Urokinase-type plasminogen activator receptor (uPAR) Biomarker Activity (AID 2282998). To be noted: BioMAP 3C HUVEC, uPAR biomarker ELISA; actives raise or lower the signal. The method in brief:
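Cell-surface uPAR on HUVEC (3C system) read by ELISA at 24 h post-treatment, with DMSO as baseline and fitting in both directions. Parallel cultures stained with SRB to flag overt cytotoxicity.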
For orientation: An ELISA detects its analyte on a solid surface through an enzyme-linked reagent.

Test [7] in a line: BSK_3C_VCAM1: BioMAP Diversity Plus: 3C Assay for Vascular cell adhesion molecule 1 (VCAM1) Biomarker Activity (AID 2282999). To be noted: BioMAP 3C HUVEC, VCAM1 ELISA, cytokine-stimulated; actives raise or lower the signal. The method in brief: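 Human umbilical vein endothelial cells were dosed with compound for 24 h, after which cell-surface VCAM-1 was quantified by ELISA. Bidirectional curve fitting used DMSO as negative control and activity baseline.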

Test [8] can be described thus: BSK_4H_Eotaxin3: BioMAP Diversity Plus: 4H Assay for Eotaxin 3 Biomarker Activity (AID 2283000).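 For outcome: CCL26 protein level quantified by ELISA in parallel with SRB cytotoxicity check.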 To be noted: primary human endothelial cells (HUVEC); actives raise or lower the signal. An outline of the steps:
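HUVEC, 24 h post-dose, ELISA for Eotaxin-3/CCL26. Gain or loss of signal fitted bidirectionally vs DMSO baseline.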

Read-out in test [9]: Intercellular Adhesion Molecule 1 (ICAM1), ICAM1 (gene 3383)
The test is described as follows: BSK_3C_ICAM1: BioMAP Diversity Plus: 3C Assay for Intercellular Adhesion Molecule 1 (ICAM1) Biomarker Activity (AID 2283003). The following applies: primary human endothelial cells (HUVEC); actives raise or lower the signal. An outline of the steps: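 Primary human umbilical vein endothelial cells in the BioMAP 3C system were exposed to chemicals for 24 h, then ICAM-1 was quantified by ELISA. Activity was fitted bidirectionally against the DMSO negative control baseline.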

The target in test [10] is human Retinoic Acid Receptor beta (RARb), RARB (gene 5915) (UniProt P10826). As to the kind of experiment: ATG_RARb_TRANS: Attagene TRANS-FACTORIAL HepG2 Assay for human Retinoic Acid Receptor beta (AID 2283004; active = hit-call score of the fitted dose curve at least 0.9, where 1 is the maximum). The method in brief:
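HepG2 cells transiently transfected with multiplexed GAL4-UAS reporter units expressing chimeric NR–Gal4 fusions; 24 h compound exposure. Reporter mRNA quantified by RT-PCR, 6-FAM labelling, HpaI digestion and capillary electrophoresis; gain-of-signal fitted against DMSO baseline.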

A short description of test [11]: BSK_3C_Proliferation: Cell Proliferation Assessment in the BioMAP Diversity Plus: 3C Assay (AID 2283006). To be noted: primary human endothelial cells (HUVEC). An outline of the steps: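 Human umbilical vein endothelial cells were grown sub-confluent and exposed to chemical for 48 h, then fixed with 10% TCA and stained with 0.1% sulforhodamine B; absorbance at 560 nm gave relative cell number, fitted bidirectionally against DMSO baseline.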

In test [12] the target is Peroxisome proliferator-activated receptor gamma (Homo sapiens) (UniProt P37231). As to the kind of experiment: ATG_PPARg_TRANS: Attagene TRANS-FACTORIAL HepG2 Assay for human Peroxisome Proliferator-activated Receptor-gamma (PPARg) (AID 2283007; active = hit-call score of the fitted dose curve at least 0.9, where 1 is the maximum). The method in brief:
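Twenty-four hours after chemical dosing of transiently transfected HepG2 cells, isolated RNA was converted to cDNA, reporter sequences amplified and 6-FAM-labelled, then HpaI-digested and analysed by capillary electrophoresis. Signal increase against DMSO was fitted.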

Test [13] deals with human Retinoic Acid Receptor gamma (RARg), RARG (gene 5916) (UniProt P13631). As to the kind of experiment: ATG_RARg_TRANS: Attagene TRANS-FACTORIAL HepG2 Assay for human Retinoic Acid Receptor gamma (RARg) (AID 2283009; active = hit-call score of the fitted dose curve at least 0.9, where 1 is the maximum). An outline of the steps:
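HepG2 cells transiently transfected with multiplexed reporter units expressing chimeric RARg-GAL4 and GAL4-UAS-driven reporters; 24 h compound exposure. Reporter mRNA quantified by RT-PCR with fluorescent labelling and capillary electrophoresis; gain-of-signal fitted relative to DMSO baseline.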

For test [14], the target named is Cellular tumor antigen p53 (Homo sapiens) (UniProt P04637). As to the kind of experiment: ATG_p53_CIS: Attagene CIS-FACTORIAL HepG2 Assay for human p53 Transcription Factor (AID 2282994). To be noted: HepG2 p53 cis-element reporter, Attagene mRNA; actives raise or lower the signal. An outline of the steps: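 HepG2 cells transiently transfected with cis-regulated multiple reporter transcription units, dosed 24 h. Reporter mRNA measured by RT-PCR, 6-FAM primer extension, HpaI digestion and capillary electrophoresis; bidirectional fit relative to DMSO.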

Test [15] concerns the target human Peroxisome Proliferator-activated Receptor alpha (PPARa), PPARA (gene 5465) (UniProt Q07869). As to the kind of experiment: ATG_PPARa_TRANS: Attagene TRANS-FACTORIAL HepG2 Assay for human Peroxisome Proliferator-activated Receptor alpha (PPARa) (AID 2283001; active = hit-call score of the fitted dose curve at least 0.9, where 1 is the maximum). An outline of the steps:
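HepG2 cells transiently transfected with multiplexed GAL4-UAS reporter units and chimeric NR-Gal4 constructs were dosed for 24 h. Reporter mRNA was measured by RT-PCR with fluorescent labelling and capillary electrophoresis; gain of signal fitted against DMSO.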

In test [16] the target is Retinoic acid receptor alpha (Homo sapiens) (UniProt P10276). As to the kind of experiment: ATG_RARa_TRANS: Attagene TRANS-FACTORIAL HepG2 Assay for human Retinoic Acid Receptor alpha (RARa) (AID 2283005; active = hit-call score of the fitted dose curve at least 0.9, where 1 is the maximum). An outline of the steps: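 HepG2 cells transiently transfected with multiple reporter units expressing chimeric RARα-GAL4 fusion, with GAL4-UAS-driven reporters. After 24 h compound exposure, reporter mRNA induction quantified by RT-PCR and capillary electrophoresis with fluorescent labeling; gain-of-signal fitted relative to DMSO control.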

Test [17] addresses human RAR-related Orphan Receptor beta (RORb), RORB (gene 6096) (UniProt Q92753). The test is described as follows: ATG_RORb_TRANS: Attagene TRANS-FACTORIAL HepG2 Assay for human RAR-related Orphan Receptor beta (RORb) (AID 2283010; active = hit-call score of the fitted dose curve at least 0.9, where 1 is the maximum). The method in brief: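 HepG2 cells were transiently transfected with multiplexed GAL4-UAS reporter units expressing chimeric nuclear receptor–GAL4 proteins, then dosed for 24 h. Reporter mRNA was quantified by RT-PCR with fluorescent labelling and capillary electrophoresis; gain of signal was fitted relative to DMSO.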

The target of test [18] is Nuclear receptor subfamily 1 group I member 2 (Homo sapiens) (UniProt O75469). The test is described as follows: ATG_PXR_TRANS: Attagene TRANS-FACTORIAL HepG2 Assay for human Pregnane X Receptor (PXR) (AID 2283008; active = hit-call score of the fitted dose curve at least 0.9, where 1 is the maximum). An outline of the steps:
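HepG2 cells transiently transfected with GAL4-UAS reporter units and PXR-Gal4 chimera, exposed 24 h. Reporter mRNA quantified by RT-PCR, fluorescent labelling, HpaI digestion and capillary electrophoresis; gain of signal vs DMSO.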

Results filed as inconclusive are left out. A structure can be active in one record and inactive in another. Active and inactive are the calls of the source. Rule for the calls, unless noted: active = hit-call score of the fitted dose curve at least 0.9, where 1 is the maximum; inactive = score below 0.9.

Peroxisome proliferator-activated receptor gamma (Homo sapiens), sequence (P37231 whole entry, looked up): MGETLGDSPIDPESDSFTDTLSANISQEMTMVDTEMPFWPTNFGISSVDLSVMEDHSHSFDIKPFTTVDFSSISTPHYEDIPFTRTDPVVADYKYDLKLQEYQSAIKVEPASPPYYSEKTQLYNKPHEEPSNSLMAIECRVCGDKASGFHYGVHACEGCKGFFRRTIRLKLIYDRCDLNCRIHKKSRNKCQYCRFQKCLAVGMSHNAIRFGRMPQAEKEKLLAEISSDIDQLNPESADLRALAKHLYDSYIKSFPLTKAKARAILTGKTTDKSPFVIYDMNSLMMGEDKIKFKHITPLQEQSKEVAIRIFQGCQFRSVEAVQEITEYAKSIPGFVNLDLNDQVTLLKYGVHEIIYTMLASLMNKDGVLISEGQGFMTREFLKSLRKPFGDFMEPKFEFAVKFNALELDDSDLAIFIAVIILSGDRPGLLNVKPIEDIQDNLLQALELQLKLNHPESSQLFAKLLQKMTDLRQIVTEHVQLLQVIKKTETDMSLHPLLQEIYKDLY
human Retinoic Acid Receptor beta (RARb), RARB (gene 5915), sequence (P10826 whole entry, looked up, the tested form may be a part): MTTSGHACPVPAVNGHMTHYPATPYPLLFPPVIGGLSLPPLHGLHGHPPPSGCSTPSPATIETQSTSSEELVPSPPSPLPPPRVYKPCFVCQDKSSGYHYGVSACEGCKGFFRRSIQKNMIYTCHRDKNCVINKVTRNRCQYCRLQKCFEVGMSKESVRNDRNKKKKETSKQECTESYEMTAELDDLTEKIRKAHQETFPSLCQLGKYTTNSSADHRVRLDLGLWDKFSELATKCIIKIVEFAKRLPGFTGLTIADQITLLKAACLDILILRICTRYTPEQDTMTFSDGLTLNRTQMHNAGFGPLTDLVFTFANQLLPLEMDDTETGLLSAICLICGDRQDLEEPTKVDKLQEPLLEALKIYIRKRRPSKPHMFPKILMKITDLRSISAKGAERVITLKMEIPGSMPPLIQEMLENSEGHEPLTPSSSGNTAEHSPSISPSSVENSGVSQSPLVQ
Cellular tumor antigen p53 (Homo sapiens), sequence (P04637 whole entry, looked up): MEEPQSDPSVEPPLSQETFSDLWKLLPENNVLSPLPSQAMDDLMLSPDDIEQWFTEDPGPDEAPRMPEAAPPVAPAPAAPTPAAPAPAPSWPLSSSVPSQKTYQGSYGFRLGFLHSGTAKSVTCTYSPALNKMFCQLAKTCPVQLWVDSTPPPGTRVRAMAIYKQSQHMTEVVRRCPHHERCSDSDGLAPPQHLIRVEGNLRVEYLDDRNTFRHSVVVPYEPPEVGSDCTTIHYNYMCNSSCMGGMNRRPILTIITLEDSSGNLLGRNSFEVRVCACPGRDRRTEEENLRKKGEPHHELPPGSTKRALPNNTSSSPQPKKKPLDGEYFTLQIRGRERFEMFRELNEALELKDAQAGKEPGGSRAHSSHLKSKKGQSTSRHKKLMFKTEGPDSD
human RAR-related Orphan Receptor beta (RORb), RORB (gene 6096), sequence (Q92753 whole entry, looked up, the tested form may be a part): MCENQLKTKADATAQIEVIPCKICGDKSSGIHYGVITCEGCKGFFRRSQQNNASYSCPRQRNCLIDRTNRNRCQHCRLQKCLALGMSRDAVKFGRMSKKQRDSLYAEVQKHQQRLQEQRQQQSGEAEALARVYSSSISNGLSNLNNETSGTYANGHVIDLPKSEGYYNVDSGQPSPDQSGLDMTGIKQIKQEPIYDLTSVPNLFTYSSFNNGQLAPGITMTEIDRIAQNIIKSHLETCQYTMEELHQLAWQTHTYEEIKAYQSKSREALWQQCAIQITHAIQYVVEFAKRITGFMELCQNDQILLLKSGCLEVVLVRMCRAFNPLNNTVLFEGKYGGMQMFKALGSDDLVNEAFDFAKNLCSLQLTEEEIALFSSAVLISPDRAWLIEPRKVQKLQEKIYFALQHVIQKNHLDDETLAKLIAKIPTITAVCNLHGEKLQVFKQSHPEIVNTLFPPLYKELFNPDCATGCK
human Peroxisome Proliferator-activated Receptor alpha (PPARa), PPARA (gene 5465), sequence (Q07869 whole entry, looked up, the tested form may be a part): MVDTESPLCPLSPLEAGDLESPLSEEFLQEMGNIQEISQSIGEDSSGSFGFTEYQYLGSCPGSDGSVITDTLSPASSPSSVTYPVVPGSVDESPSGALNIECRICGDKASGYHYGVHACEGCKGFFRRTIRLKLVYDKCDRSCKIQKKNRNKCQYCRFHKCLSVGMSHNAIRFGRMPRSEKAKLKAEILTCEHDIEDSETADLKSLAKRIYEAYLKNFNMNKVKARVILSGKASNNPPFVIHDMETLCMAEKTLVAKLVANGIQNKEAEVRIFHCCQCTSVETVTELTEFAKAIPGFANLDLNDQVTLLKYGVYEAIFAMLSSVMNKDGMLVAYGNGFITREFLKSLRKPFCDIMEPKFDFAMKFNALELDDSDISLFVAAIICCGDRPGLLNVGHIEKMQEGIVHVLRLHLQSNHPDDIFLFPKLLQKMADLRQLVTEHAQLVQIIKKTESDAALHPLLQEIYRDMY
Nuclear receptor subfamily 1 group I member 2 (Homo sapiens), sequence (O75469 whole entry, looked up, the tested form may be a part): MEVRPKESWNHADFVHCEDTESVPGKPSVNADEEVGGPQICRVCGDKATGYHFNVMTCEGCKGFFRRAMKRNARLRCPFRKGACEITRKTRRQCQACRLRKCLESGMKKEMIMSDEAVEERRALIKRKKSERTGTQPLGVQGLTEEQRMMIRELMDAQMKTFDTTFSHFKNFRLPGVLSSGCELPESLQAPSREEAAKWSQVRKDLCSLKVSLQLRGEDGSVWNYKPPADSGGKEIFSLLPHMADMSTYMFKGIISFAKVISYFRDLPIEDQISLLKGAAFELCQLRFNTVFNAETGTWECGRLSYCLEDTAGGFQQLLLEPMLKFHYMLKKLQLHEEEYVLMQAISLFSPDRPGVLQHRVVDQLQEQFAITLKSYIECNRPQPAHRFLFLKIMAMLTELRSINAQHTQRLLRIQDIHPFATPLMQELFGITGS
Myc proto-oncogene protein (Homo sapiens), sequence (P01106 whole entry, looked up): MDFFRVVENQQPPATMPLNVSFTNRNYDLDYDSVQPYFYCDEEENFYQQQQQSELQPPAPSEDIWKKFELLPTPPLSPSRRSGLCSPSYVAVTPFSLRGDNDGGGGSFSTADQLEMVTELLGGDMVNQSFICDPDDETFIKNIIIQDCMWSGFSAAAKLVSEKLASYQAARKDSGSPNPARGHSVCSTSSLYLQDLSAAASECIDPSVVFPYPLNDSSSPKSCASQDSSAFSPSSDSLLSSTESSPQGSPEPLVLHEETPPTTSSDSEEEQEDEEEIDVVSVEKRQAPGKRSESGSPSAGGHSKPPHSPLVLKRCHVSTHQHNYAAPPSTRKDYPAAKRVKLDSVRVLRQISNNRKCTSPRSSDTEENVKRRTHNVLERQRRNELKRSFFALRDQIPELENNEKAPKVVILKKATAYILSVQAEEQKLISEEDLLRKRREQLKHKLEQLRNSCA
Retinoic acid receptor alpha (Homo sapiens), sequence (P10276 whole entry, looked up, the tested form may be a part): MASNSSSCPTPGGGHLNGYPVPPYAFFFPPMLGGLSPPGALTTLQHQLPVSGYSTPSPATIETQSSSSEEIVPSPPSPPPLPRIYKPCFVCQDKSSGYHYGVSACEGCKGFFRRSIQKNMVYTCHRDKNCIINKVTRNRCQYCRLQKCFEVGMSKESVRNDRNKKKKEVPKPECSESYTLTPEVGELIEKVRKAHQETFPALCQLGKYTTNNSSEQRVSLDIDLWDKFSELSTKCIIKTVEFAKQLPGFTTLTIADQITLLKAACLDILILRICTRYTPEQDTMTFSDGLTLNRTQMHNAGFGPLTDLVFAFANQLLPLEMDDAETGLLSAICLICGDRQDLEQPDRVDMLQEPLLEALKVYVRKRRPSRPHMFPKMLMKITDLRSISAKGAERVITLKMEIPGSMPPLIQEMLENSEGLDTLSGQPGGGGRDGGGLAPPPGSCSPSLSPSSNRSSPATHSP
human Retinoic Acid Receptor gamma (RARg), RARG (gene 5916), sequence (P13631 whole entry, looked up, the tested form may be a part): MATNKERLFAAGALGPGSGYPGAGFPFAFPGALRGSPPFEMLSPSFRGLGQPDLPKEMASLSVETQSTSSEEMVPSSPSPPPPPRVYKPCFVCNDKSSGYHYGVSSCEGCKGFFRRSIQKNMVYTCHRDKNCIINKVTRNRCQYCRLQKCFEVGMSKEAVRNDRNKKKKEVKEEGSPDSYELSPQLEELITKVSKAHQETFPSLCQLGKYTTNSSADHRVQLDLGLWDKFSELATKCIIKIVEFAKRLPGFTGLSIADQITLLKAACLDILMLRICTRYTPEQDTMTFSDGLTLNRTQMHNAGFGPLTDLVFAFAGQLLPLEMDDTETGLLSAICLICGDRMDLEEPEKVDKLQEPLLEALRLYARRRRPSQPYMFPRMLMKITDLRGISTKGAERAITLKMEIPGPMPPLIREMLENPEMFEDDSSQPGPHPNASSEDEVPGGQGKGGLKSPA

Regarding `CN(c1nccc(=O)[nH]1)C1CCN(c2nc3ccccc3n2Cc2ccc(F)cc2)CC1`, the compound was classed as inactive in test [1], in test [2], in test [3], in test [4], in test [5] and in [7]. The outcome in [8], in [9], in test [10], in test [11], in test [12] and in test [13] was inactive. Moreover, in [6], the AC50 (commonly the concentration giving half of the maximal activity seen) is 1.84 µM (active).

For `C=C(CC(=O)O)C(=O)O`, the result in [1], in test [2], in [3], in [14], in test [15] and in test [16] was inactive. In addition, the outcome in test [12], in [13] and in [17] was inactive.

As for `CCOc1ccc(NC(=O)CC(C)=O)cc1`, the call in test [1], in [2], in test [3], in test [4], in test [15] and in test [10] was inactive. The compound was called inactive in test [18].

As to `CCc1cc(C(C)(C)C)c(O)c(C(C)(C)C)c1`, the AC50 in test [1] was 54 µM (active); in test [3], 52.6 µM (active); in test [12], 61 µM (active); in [18], 26.8 µM (active). Besides, the call in [2], in test [4], in test [14], in test [10] and in [16] was inactive.

For the compound `C=CC(C)(O)CCC=C(C)C` (stereo not given), the call in test [1], in test [2], in test [3], in [4], in test [5] and in test [6] was inactive. In addition, the outcome in test [7], in test [8], in [15], in test [9], in [10] and in [11] was inactive. The compound was called inactive in test [12], in test [18] and in test [17]. Moreover, the AC50 in test [8] was 0.149 µM (active).

In the case of `CCCOCCO`, the outcome in test [1], in [2], in [3], in test [14], in test [15] and in [10] was inactive. The call in test [12], in test [18] and in [17] was inactive.

With `CCCCOC(=O)CCCCCCCC(=O)OCCCC`, the compound was called inactive in [1], in [2], in [3], in test [14], in test [5] and in test [6]. The result in test [7], in test [8], in test [15], in test [9], in test [11] and in test [18] was inactive.
